From PubChem BioAssay AID2279 (Southern Research Specialized Biocontainment Screening …, 2010)
Measured potencies and affinities stand elsewhere. Active and inactive are the calls of the source. How the calls were made is not given here.

assay: HIV-1 Env-mediated cell fusion inhibitors, dose response, CCR5-tropic Env (AID 2279); conditions: CCR5-tropic HIV-1 Env, reporter read-out; series mostly up to 50 µM; inhibition: at the top concentration

inhibition, inactive:
O=C(COc1ccc2ccccc2c1)Nc1cccc(C(=O)Nc2ccccc2C(=O)O)c1 1.46%
COc1cc(C(c2c(C(=O)O)[nH]c3ccccc23)c2c(C(=O)O)[nH]c3ccccc23)ccc1OCc1ccccc1 -18.4%
COc1ccc(-c2coc3c(C)c4oc(=O)c(CCC(=O)O)c(C)c4cc23)cc1 -8.28% [at 25 µM]
Cc1cc(/C=C2\C(=N)N3N=C(S(C)(=O)=O)SC3=NC2=O)c(C)n1Cc1ccccc1 14%
Cc1ccccc1C(=O)Nc1cccc(C(=O)N/N=C/c2cc(Cl)cc([N+](=O)[O-])c2O)c1 39.4%
COc1cc(/C=C2/C(=O)NN(c3ccc(C)c(Cl)c3)C2=O)cc([N+](=O)[O-])c1O -5.49%
CCS(=O)(=O)C1=NSC2=NC(=O)/C(=C\c3ccc(OS(=O)(=O)c4ccccc4)c(OC)c3)C(=N)N21 10%
Cc1ccc(S(=O)(=O)Oc2ccc(/C=C3/C(=N)N4C(=NC3=O)SN=C4S(C)(=O)=O)cc2)cc1 4.93%
CCCCCOc1ccc(C2C(C(=O)c3ccc(C)o3)=C(O)C(=O)N2c2cc(C)on2)cc1 (centres undefined) 37.2%
O=C(O)/C(CC(=O)c1ccc(Cl)cc1)=N/Nc1ccc([N+](=O)[O-])cc1[N+](=O)[O-] -3.03%
Cc1cc(C)c2nc(N3C(=O)C(O)=C(C(=O)c4ccco4)C3c3ccco3)sc2c1 (centres undefined) 22.3%
CC(C)CS(=O)(=O)C1=NN2C(=N)/C(=C\c3ccc(OC(=O)c4ccco4)cc3)C(=O)N=C2S1 20.7%
CSc1nc(SCC(=O)O)c2sc3nc(-c4ccccc4)c4c(c3c2n1)CCC4 23.1%
N#Cc1c(-c2ccccc2)nc(SCC(=O)N2c3ccccc3Sc3ccccc32)[nH]c1=O -1.64%
